Among the data in PubChem BioAssay (NCI) are growth inhibition values, retold here.

The nature of test [1]: NCI Yeast Anticancer Drug Screen. Data for the rad50 strain (AID 155).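 Further: 0% = growth of vehicle-only cultures of the same strain.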 The following applies: S. cerevisiae rad50 strain growth inhibition; at 50.0 µM; hits give high values. Put shortly: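 Genetically altered yeast (DNA repair pathway); compound treatment; growth inhibition vs vehicle ctrl.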
Test [2] can be described thus: NCI Yeast Anticancer Drug Screen. Data for the mec2-1 strain (AID 157). The following applies: S. cerevisiae mec2-1 strain, at 50.0 µM, hits give high values. Put shortly:
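Cells of the genetically defined mec2-1 yeast strain are incubated with test compound. Inhibition of growth is calculated against vehicle-treated controls.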

Test [3] is described as follows: NCI Yeast Anticancer Drug Screen. Data for the sgs1 mgt1 strain (AID 161).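 Further: 0% = growth of cultures given vehicle only.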 The conditions noted are these: S. cerevisiae sgs1 mgt1 strain, at 50.0 µM, hits give high values. In outline: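 Mutant yeast exposed to compound; growth scored against vehicle-only wells.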
The nature of test [4]: NCI Yeast Anticancer Drug Screen. Data for the cln2 rad14 strain (AID 165).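 Further: 0% = growth equal to vehicle treated cultures.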 The conditions noted are these: S. cerevisiae cln2 rad14 strain, at 50.0 µM, hits give high values. In outline: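 The screen exposed genetically defined yeast (cln2 rad14) to test compounds and scored growth inhibition relative to vehicle-treated controls.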
A short description of test [5]: NCI Yeast Anticancer Drug Screen. Data for the bub3 strain (AID 167). The conditions noted are these: S. cerevisiae bub3 mutant strain, at 50.0 µM, hits give high values. In outline:
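Yeast carrying a defined mutation is treated with each compound, and growth is compared with that of vehicle-exposed cells to give inhibition.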

The nature of test [6]: NCI Yeast Anticancer Drug Screen. Data for the mlh1 rad18 strain (AID 175). The conditions noted are these: S. cerevisiae mlh1 rad18 strain growth inhibition; at 50.0 µM; hits give high values. In outline: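 Compound-treated yeast growth, normalised to vehicle controls. Strain bears defined DNA repair mutations.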

The structures appear in SMILES notation. This is part of a sample that, as a whole, favours compounds with a hit. Of some 79,000 tested, about 15% had one in any assay. Unmarked numbers belong to inactive results. The source made the active and inactive calls. No stated cut-off is given here; in the data, active means growth inhibition above about 70%; inactive means the rest. Where a SMILES comes first, the peptide text is derived from it. [ ]: non-standard residue; d: D form. The star is where a group is joined. Phe(4-NO2) = N[CH](Cc1ccc([N+](=O)[O-])cc1)C(=O)O; Boc = CC(C)(C)OC(=O)*

`CSC(=Nc1ccc(Br)cc1)NC(=O)c1cc([N+](=O)[O-])cc([N+](=O)[O-])c1`: the growth inhibition in test [1] is -33%; in test [2], 3.4%; in test [3], 23.1%; in test [4], -58%; in test [5], 6.2%; in test [6] it was -18.8%.
As for `OCc1c(-c2ccccc2)oc(-c2ccccc2)c1CN1CCOCC1`, the growth inhibition in test [1] was 11.9%; in test [2], -0.95%; in test [3], 6.55%; in test [4], -11.9%; in test [5], 12%; in test [6], 9.2%.
Take `CCCCCC/C(C)=C/CCC(C)=O`: the growth inhibition in test [1] is 12.4%; in test [2] it was 4.15%; in test [3], 14.8%; in test [4] it was 11.3%; in test [5], 4.7%; in test [6], -0.25%.
Consider `CN(C)c1ccc2c(c1[N+](=O)[O-])Cc1ccccc1-2`, for which the growth inhibition is 18.3% in test [1]; 3.3% in test [2]; 6.75% in test [3]; 14.6% in test [4]; 32.2% in test [5]; 6.05% in test [6].
Regarding `CC(C)=CCC(C)C`, the growth inhibition in test [1] was -12.1%; in test [2], 3.85%; in test [3] it was 6.85%; in test [4], 7.9%; in test [5], -12.6%; in test [6] it was -3.85%.
As to `O=[N+]([O-])c1ccc(CCn2cnc3c(N(CCO)CCO)ncnc32)cc1`, the growth inhibition in test [1] is -7.85%; in test [2], -0.9%; in test [3], 3.6%; in test [4] it was -54.3%; in test [5] it was 6.95%; in test [6] it was -14.3%.
As to `OCC(O)C(O)C(O)C(c1ccc(Cl)cc1)c1ccc(Cl)cc1` (stereo not given), the growth inhibition was -16.4% in test [1]; 0.65% in test [2]; -23% in test [3]; 5.35% in test [4]; 2.25% in test [5]; 35% in test [6].
As for `COc1cccc(N)c1`, the growth inhibition in test [1] was 4.6%; in test [2] it was -11.8%; in test [3], -6.65%; in test [4] it was -2.75%; in test [5], -4.95%; in test [6], -10.2%.
Take `O=C(/C=C/c1ccccc1)CCc1c(O)c2ccccc2oc1=O`: the growth inhibition is 9.05% in test [1]; -5.3% in test [2]; 0.45% in test [3]; 31.1% in test [4]; 1.85% in test [5]; 28.8% in test [6].
As to `CCCCCCCCCCCCCCCC1=NN(c2ccccc2)C(=O)C1N=Nc1ccccc1` (stereo not given), the growth inhibition in test [1] was 8.2%; in test [2], -8.95%; in test [3], -0.75%; in test [4], -10.2%; in test [5] it was -3.3%; in test [6], 2.05%.
Take `COCCOCOCCCC#C[Si](C)(C)C`: the growth inhibition in test [1] was 8.3%; in test [2], 25.9%; in test [3], 13.9%; in test [4], -1.2%; in test [5] it was -4%; in test [6], -19.4%.
`CCCCc1cccc2c1OCO2`: the growth inhibition in test [1] is -18.6%; in test [2], -0.6%; in test [3] it was -7.75%; in test [4] it was -9.75%; in test [5], -12.5%; in test [6], 36.8%.
On to `COc1nc2[nH]ccc2c(=O)[nH]1`, for which the growth inhibition in test [1] is -23.8%; in test [2], -25.2%; in test [3], -31.8%; in test [4] it was 3.15%; in test [5] it was -11.3%; in test [6] it was -11.1%.
For the molecule `Cc1ccccc1-[n+]1noc(N)n1`, the growth inhibition in test [1] was 4.75%; in test [2], 0.45%; in test [3] it was -14.6%; in test [4], 3.85%; in test [5] it was -0.7%; in test [6], 12.6%.
Take `O=c1[nH]c(=S)[nH]c2c1CCC2`: the growth inhibition in test [1] was 6%; in test [2], 25.4%; in test [3] it was 44.2%; in test [4] it was 21.4%; in test [5], 35.2%; in test [6], 24.1%.
As to `COC(=O)CCC(NC(=O)OC(C)(C)C)C(=O)NC(Cc1ccc([N+](=O)[O-])cc1)C(=O)NC(CCC(=O)OC)C(=O)OC` (stereo not given) (Boc-Glu(OMe)-[Phe(4-NO2)]-Glu(OMe)-OMe; configuration not given here), the growth inhibition in test [1] was 7.6%; in test [2] it was -6.6%; in test [3], 9.9%; in test [4], 20.6%; in test [5], 11.7%; in test [6], -44.1%.
With `Oc1cc2c(cc1O)-c1[nH]ncc1CC2`, the growth inhibition in test [1] was 24.5%; in test [2], 0.25%; in test [3], 3.35%; in test [4], -17.4%; in test [5] it was 4.55%; in test [6], -4.55%.
Regarding `Nc1ncc(Cl)c(NCC2(CO)CC(CCc3ccccc3)C2)n1` (stereo not given), the growth inhibition in test [1] was -4.7%; in test [2], -19.1%; in test [3], -11.6%; in test [4], -1.15%; in test [5], -37%; in test [6] it was 2.35%.
With `O=c1cc(CSc2ncnc3nc[nH]c23)occ1O`, the growth inhibition in test [1] is -11.3%; in test [2], -4.4%; in test [3] it was -2.1%; in test [4] it was 2.55%; in test [5], 11.8%; in test [6], 4.2%.
`O=C(CCc1ccc(O)c(O)c1)OCCc1ccccc1`: the growth inhibition in test [1] was 89.2% (active); in test [2], 89.8% (active); in test [3] it was 90.9% (active); in test [4], 88% (active); in test [5], 87.5% (active); in test [6], 89.2% (active).
